Screening results (PubChem BioAssay)
Sampled rows, rich in hits. Any-hit rate of the full collection: about 7.5%.
NPC1 promoter act: qHTS Assay for NPC1 Promoter Activators; Huh7 NPC1 promoter luciferase reporter, 24 h; Potency, µM (titrated, usually from 9.22 µM), most hits filed as activators; hit rate 2.4% among 320,000; AID 485313, 2010; also: nearly all actives have a fitted effect of over 60% in size
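Luminescence read-out of NPC1 promoter-driven luciferase in stably transfected Huh7 cells; compounds delivered in DMSO and left 24 h at 37C, 5% CO2, qHTS titration format.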
ELG1 genotox: qHTS screen for small molecules that induce genotoxicity in human embryonic kidney (HEK293T) cells expressing luciferase-tagged ELG1. hit rate 1.3% among 330,000. HEK293T ELG1-luciferase reporter, luminescence, 16 h. Potency, µM (series often up to 46 µM), hits mostly activators; also: nearly all actives have a fitted effect of over 60% in size
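Reporter readout depends on ELG1 protein level, which increases with genetic stress. After 16 hr compound exposure at 37 °C, luciferase activity was quantified using ONE-Glo.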
SMN2 splice up: qHTS Assay for Enhancers of SMN2 Splice Variant Expression | AID 1458, 2008 | hit rate 2.8% among 210,000 | HEK293 SMN2-luciferase splicing reporter, luminescence, 30-36 h | Potency, µM (titrated, usually from 46.1 µM), hits mostly activators; also: nearly all actives have a fitted effect of over 55% in size
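HEK293 cells carry an SMN2 […]–luciferase reporter in which exon 7 inclusion puts luciferase in frame. Cells were plated 10-12 h before compound addition, then incubated 30-36 h at 37C. ONE-Glo luminescence was read; sodium butyrate at 4.5 mM final served as control.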
Rab9 prom act: qHTS Assay for Rab9 Promoter Activators; Potency, µM (series often up to 9.22 µM), hits mostly activators; Huh7 Rab9 promoter-luciferase reporter, luminescence, 24 h; hit rate 2.8% among 320,000; also: nearly all actives have a fitted effect of over 60% in size
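Steps: seed 1500 Huh7 Rab9-luc cells per well, rest 2 h at 37 °C; add compound in DMSO; incubate 24 h; add luciferase reagent, 10 min ambient; read luminescence.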
FLuc counter: qHTS profiling assay for firefly luciferase inhibitor/activator using purifed enzyme and Km concentrations of substrates (counterscreen for miR-21 project); Luciferin 4-monooxygenase (Photinus pyralis), P08659; purified FLuc, Km substrates, luminescence inhibition; Potency, µM (titrated, usually from 57.5 µM), usual class: inhibitors; hit rate 6.9% among 360,000; AID 588342, 2011; also: nearly all actives have a fitted effect of over 55% in size
Target sequence (P08659 whole entry, looked up): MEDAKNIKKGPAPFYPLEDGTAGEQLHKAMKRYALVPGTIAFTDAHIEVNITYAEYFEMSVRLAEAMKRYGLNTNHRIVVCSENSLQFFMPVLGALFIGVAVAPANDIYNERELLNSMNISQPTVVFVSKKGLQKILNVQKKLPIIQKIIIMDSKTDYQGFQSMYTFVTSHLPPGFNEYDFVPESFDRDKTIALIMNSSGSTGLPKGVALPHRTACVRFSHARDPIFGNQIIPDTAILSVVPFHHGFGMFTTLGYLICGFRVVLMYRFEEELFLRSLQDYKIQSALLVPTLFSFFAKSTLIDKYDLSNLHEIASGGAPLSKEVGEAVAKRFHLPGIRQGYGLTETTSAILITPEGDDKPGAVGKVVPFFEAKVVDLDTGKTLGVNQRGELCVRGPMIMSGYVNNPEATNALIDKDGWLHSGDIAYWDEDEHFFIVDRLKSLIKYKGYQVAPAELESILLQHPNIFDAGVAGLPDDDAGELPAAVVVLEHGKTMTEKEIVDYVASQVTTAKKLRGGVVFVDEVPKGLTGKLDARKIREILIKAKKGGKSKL
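Purified P. pyralis luciferase (10nM final) with 10uM D-luciferin and 10uM ATP (Km levels) in 50mM Tris acetate pH 7.5, 10mM Mg acetate, 0.01% Tween-20, 0.05% BSA; qHTS 6-point titration, ~60 µM downward; luminescence read.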
KinaseGlo FLuc: Counterscreen for Luciferase (Kinase-Glo TM) Inhibition; Kinase-Glo luciferase, ATP luminescence, 8 min; Luciferin 4-monooxygenase (Photuris pensylvanica), Q27757; Potency, µM (titrated, usually from 38.3 µM), most hits filed as inhibitors; hit rate 0.28% among 200,000; also: nearly all actives have a fitted effect of over 60% in size
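Inhibition of Kinase-Glo luciferase light generation was assessed at 10 uM ATP in pH 7.2 imidazole buffer, with luminescence measured after eight minutes at ambient temperature.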
Hits are given with their value; [ ] = remark or other dose. Calls follow the shape of the dose curve; as a rule, active = well fitted curve in the direction sought with a large enough effect; inconclusive = small, poorly fitted or top-dose-only effect, or another doubt; inactive = no such curve, though single readings can be large; an effect the other way counts as inactive or inconclusive.

How did c1ccc(CNc2ncnc3nc[nH]c23)cc1 do in these assays?
NPC1 promoter act: inactive; ELG1 genotox: inactive; SMN2 splice up: inactive; Rab9 prom act: inactive; FLuc counter: inactive; KinaseGlo FLuc: inactive

What do the screens show for `c1ccc2sc(Nc3nc4cc5c(cc4s3)OCO5)nc2c1`?
NPC1 promoter act: 3.2µM; ELG1 genotox: 5.2µM; SMN2 splice up: 3.2µM; Rab9 prom act: 1µM; FLuc counter: 2.4µM; KinaseGlo FLuc: inactive

What do the screens show for `CCCn1cnc2cc(NCc3ccccn3)ccc21`?
NPC1 promoter act: 3.16µM; ELG1 genotox: inconclusive; SMN2 splice up: 12.6µM; Rab9 prom act: 3.16µM; FLuc counter: 12µM; KinaseGlo FLuc: inactive

Results for Cc1ccc(Oc2coc3cc(OCC(=O)NC4CCCCC4)ccc3c2=O)cc1 ?
SMN2 splice up: inactive; FLuc counter: inactive

How did Cc1cc(C)nc(Nc2ccc(O)cc2)n1 do in these assays?
NPC1 promoter act: inactive; ELG1 genotox: inactive; Rab9 prom act: inactive; FLuc counter: inactive

What do the screens show for `O=C(Nc1ccccn1)c1sc2cc([N+](=O)[O-])ccc2c1Cl`?
NPC1 promoter act: inconclusive; ELG1 genotox: inactive; Rab9 prom act: 1.26µM; FLuc counter: inconclusive

What do the screens show for `O=C(O)c1ccc(NS(=O)(=O)c2cccc3cccnc23)cc1`?
NPC1 promoter act: inactive; ELG1 genotox: inactive; SMN2 splice up: inactive; Rab9 prom act: inactive; FLuc counter: inactive; KinaseGlo FLuc: inactive

What do the screens show for `CCOc1ccc(S(=O)(=O)Nc2nc3ccccc3nc2Nc2ccc(OC)cc2)cc1`?
SMN2 splice up: inactive; FLuc counter: 13.5µM

What do the screens show for `Cc1cccc(OCCN2C(=O)C(=O)c3cc(C)ccc32)c1`?
NPC1 promoter act: inactive; ELG1 genotox: inconclusive; SMN2 splice up: inactive; Rab9 prom act: inactive; FLuc counter: 12µM; KinaseGlo FLuc: inactive

Results for O=[N+]([O-])c1ccc2nc(-c3ccccc3)cc(-c3ccccc3)c2c1 ?
NPC1 promoter act: inactive; ELG1 genotox: inactive; SMN2 splice up: inactive; Rab9 prom act: inactive; FLuc counter: inactive; KinaseGlo FLuc: inactive

Results for Cc1snc(SCC(=O)c2ccc(Cl)cc2)c1C#N ?
NPC1 promoter act: inconclusive; ELG1 genotox: inactive; SMN2 splice up: inactive; Rab9 prom act: inconclusive; FLuc counter: inconclusive; KinaseGlo FLuc: inactive

What do the screens show for `Fc1ccc(/C=N/c2c(-c3ccc(F)cc3)nc3n2CCS3)cc1`?
NPC1 promoter act: inactive; ELG1 genotox: inactive; SMN2 splice up: inactive; Rab9 prom act: inactive; FLuc counter: inactive; KinaseGlo FLuc: inactive

Results for Cc1cccc(/C=N/NC(=O)c2ccc(NC(=O)c3cccc(Cl)c3)cc2)n1 ?
NPC1 promoter act: inactive; ELG1 genotox: inactive; Rab9 prom act: inactive; FLuc counter: inactive

What do the screens show for `COc1ccc(NC(=O)c2cccnc2Nc2ccc(OC)cc2)cc1`?
NPC1 promoter act: inactive; ELG1 genotox: inactive; SMN2 splice up: inactive; Rab9 prom act: inactive; FLuc counter: inconclusive; KinaseGlo FLuc: inactive

What do the screens show for `CCCN(CCC)CCNC(=O)c1cc2c(=O)oc3ccc(C)cc3c2s1`?
SMN2 splice up: inactive; FLuc counter: inactive

Results for C=CCc1c(C)nc(-c2ccccc2)nc1N/N=C/c1ccncc1 ?
NPC1 promoter act: inactive; ELG1 genotox: inactive; SMN2 splice up: inactive; Rab9 prom act: inactive; FLuc counter: 6.01µM; KinaseGlo FLuc: inactive

How did C/C(=N\NC(=O)c1cccc(N/N=C(\C)c2ccccc2)c1)c1ccccc1 do in these assays?
NPC1 promoter act: inconclusive; ELG1 genotox: inactive; SMN2 splice up: 20µM; Rab9 prom act: inconclusive; FLuc counter: 13µM; KinaseGlo FLuc: inactive

What do the screens show for `COC(=O)Cc1[nH]n(-c2nc3ccccc3s2)c(=O)c1C(C)=Nc1ccc(C)cc1`?
NPC1 promoter act: inactive; ELG1 genotox: inactive; SMN2 splice up: inactive; Rab9 prom act: inactive; FLuc counter: inconclusive; KinaseGlo FLuc: inactive

How did COC(=O)c1ccc(N/C=C\C(=O)c2ccc3c(c2)OCO3)cc1 do in these assays?
NPC1 promoter act: inconclusive; ELG1 genotox: inactive; Rab9 prom act: inconclusive; FLuc counter: inconclusive; KinaseGlo FLuc: inactive

How did O=C(O)c1cc(-c2cccc([N+](=O)[O-])c2)nc2ccccc12 do in these assays?
NPC1 promoter act: inactive; ELG1 genotox: inactive; Rab9 prom act: inactive; FLuc counter: 19µM

What do the screens show for `O=C(CN1CCN(Cc2ccccc2F)CC1)Nc1ccccc1Cl`?
NPC1 promoter act: inactive; ELG1 genotox: inactive; Rab9 prom act: inactive; FLuc counter: inactive

How did Fc1ccc(/C=N/Nc2ncnc3nc[nH]c23)cc1F do in these assays?
NPC1 promoter act: inactive; ELG1 genotox: 21µM; SMN2 splice up: inconclusive; Rab9 prom act: inactive; FLuc counter: inconclusive; KinaseGlo FLuc: inactive

What do the screens show for `COc1ccc2c(c1)oc(=O)c1cc(OC)ccc12`?
NPC1 promoter act: 2.5µM; ELG1 genotox: 10µM; Rab9 prom act: 2.5µM; FLuc counter: 3µM

How did O=c1oc2c(CN3CCOCC3)c(O)ccc2c2c1CCCC2 do in these assays?
NPC1 promoter act: inactive; ELG1 genotox: inactive; SMN2 splice up: inactive; Rab9 prom act: inactive; FLuc counter: inactive; KinaseGlo FLuc: inactive

What do the screens show for `CCCOc1ccc(NC(=O)CC2C(=O)N(c3ccc(C)cc3)C(=O)N2Cc2cccc(OC)c2)cc1` (stereo unspecified)?
FLuc counter: inactive

What do the screens show for `CCOC(=O)Cc1csc(NC(=O)Nc2ccc(F)cc2)n1`?
NPC1 promoter act: inactive; ELG1 genotox: inactive; Rab9 prom act: inactive; FLuc counter: 10.7µM

How did COc1cc(/C=C/c2ccc3cccc(OC)c3n2)c(OC(C)=O)c([N+](=O)[O-])c1 do in these assays?
NPC1 promoter act: inactive; ELG1 genotox: inactive; SMN2 splice up: inactive; Rab9 prom act: inactive; FLuc counter: inactive; KinaseGlo FLuc: inactive

What do the screens show for `Cn1c(-c2ccc3ccccc3n2)nc2cnccc21`?
NPC1 promoter act: 3.98µM; ELG1 genotox: inconclusive; SMN2 splice up: inactive; Rab9 prom act: 2.24µM; FLuc counter: 8.49µM; KinaseGlo FLuc: inactive

Results for Cn1cc(Br)c(C(=O)N/N=C/c2cc3c(cc2Cl)OCO3)n1 ?
NPC1 promoter act: 2.8µM; ELG1 genotox: inconclusive; Rab9 prom act: inconclusive; FLuc counter: 6µM

How did O=C(CSc1nnc(SCc2ccc(Cl)cc2)s1)N1CCN(C(=O)c2ccco2)CC1 do in these assays?
NPC1 promoter act: inactive; ELG1 genotox: inactive; SMN2 splice up: inactive; Rab9 prom act: inactive; FLuc counter: 9.5µM; KinaseGlo FLuc: inactive

Results for COC(=O)c1ccc(NC(=O)COc2cccc(-n3cnnn3)c2)cc1 ?
NPC1 promoter act: inactive; ELG1 genotox: inactive; Rab9 prom act: inactive; FLuc counter: inactive

What do the screens show for `COc1cccc(CNC(=O)C2CCN(S(=O)(=O)c3ccc4c(c3)CCCN4C(C)=O)CC2)c1`?
FLuc counter: inactive

Results for Nc1nc(CSc2ccc(Cl)cc2)nc(N2CCCCC2)n1 ?
NPC1 promoter act: inactive; ELG1 genotox: inactive; SMN2 splice up: inactive; Rab9 prom act: inactive; FLuc counter: inconclusive; KinaseGlo FLuc: inactive
